# PMC7862700, “An all-to-all approach to the identification of sequence-specific readers for epigenetic DNA modifications on cytosine”
# What was measured:
# Assay in all cases: DAPPL (digital affinity profiling via proximity ligation, sequencing); 10 mM Tris-HCl pH 7.5, 50 mM NaCl, 1 mM DTT, 4% glycerol, room temperature, 30 min; GST-TFs on glutathione beads, 16-mer random dsDNA library, 0.1% formaldehyde crosslink after washing; high values mean tight binding
# [1] = target: T1, FEV (Homo sapiens, UniProt Q99581 1-238); conditions: protein: recombinant; tags: N-terminal GST; dsDNA, one strand shown
# T1 sequence: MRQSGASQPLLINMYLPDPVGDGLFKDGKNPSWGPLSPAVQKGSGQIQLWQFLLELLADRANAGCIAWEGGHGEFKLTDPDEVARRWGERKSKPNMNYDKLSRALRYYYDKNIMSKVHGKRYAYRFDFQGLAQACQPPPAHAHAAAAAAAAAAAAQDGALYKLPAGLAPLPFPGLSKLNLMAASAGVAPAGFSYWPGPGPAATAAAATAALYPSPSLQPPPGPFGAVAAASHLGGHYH
# In short: (§1)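 In yeast, human transcription factors were expressed with a GST fusion, then pulled down on glutathione beads and given DNA barcodes. Pooled with a tag-only sample, they were exposed to 200 nmole of a 16-mer random double-stranded DNA library (Tris/NaCl/DTT/glycerol buffer, room temperature, 30 min), washed, crosslinked with 0.1% formaldehyde, proximity-ligated using BsaI/T4 ligase for 1 h at 37 °C, PCR-amplified and read on an Illumina NextSeq500. Each hexamer's frequency of reads for a factor, divided by the matching frequency for the tag-only sample, gives the binding signal.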
# [2] = target: ETV5 (Homo sapiens, UniProt P41161 1-510); conditions: protein: recombinant; tags: N-terminal GST; dsDNA, one strand shown
# In short: as §1
# [3] = target: HSF1 (Homo sapiens, UniProt Q00613 1-529); conditions: protein: recombinant; tags: N-terminal GST; chain copies: 3; dsDNA, one strand shown
# In short: as §1
# [4] = target: T2, SPIC (Homo sapiens, UniProt Q8N5J4 1-248); conditions: protein: recombinant; tags: N-terminal GST; dsDNA, one strand shown
# T2 sequence: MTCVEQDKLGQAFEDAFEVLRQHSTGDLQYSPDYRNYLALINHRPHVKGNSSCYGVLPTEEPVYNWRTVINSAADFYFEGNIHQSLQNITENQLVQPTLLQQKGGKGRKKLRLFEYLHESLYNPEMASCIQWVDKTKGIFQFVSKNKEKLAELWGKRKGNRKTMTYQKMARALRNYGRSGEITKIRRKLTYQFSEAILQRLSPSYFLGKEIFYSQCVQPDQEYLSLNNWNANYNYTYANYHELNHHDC
# In short: as §1
# [5] = target: ELF4 (Homo sapiens, UniProt Q99607 1-663); conditions: protein: recombinant; tags: N-terminal GST; dsDNA, one strand shown
# In short: as §1
# [6] = target: T3, ELK4 (Homo sapiens, UniProt P28324-2 1-405); conditions: protein: recombinant; tags: N-terminal GST; dsDNA, one strand shown
# T3 sequence: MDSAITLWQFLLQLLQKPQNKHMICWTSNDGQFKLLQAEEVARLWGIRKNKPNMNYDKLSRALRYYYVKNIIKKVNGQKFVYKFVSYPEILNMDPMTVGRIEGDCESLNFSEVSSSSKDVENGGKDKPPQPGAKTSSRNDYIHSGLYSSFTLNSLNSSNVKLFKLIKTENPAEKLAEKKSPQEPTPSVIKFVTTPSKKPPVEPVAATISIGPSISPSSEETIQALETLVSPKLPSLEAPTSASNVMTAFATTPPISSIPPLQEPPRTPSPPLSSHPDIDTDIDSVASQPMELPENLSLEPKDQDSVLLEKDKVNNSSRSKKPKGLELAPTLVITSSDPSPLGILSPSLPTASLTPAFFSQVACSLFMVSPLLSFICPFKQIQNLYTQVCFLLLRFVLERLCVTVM
# In short: as §1
# [7] = target: T4, ETV2 (Homo sapiens, UniProt O00321 1-342); conditions: protein: recombinant; tags: N-terminal GST; dsDNA, one strand shown
# T4 sequence: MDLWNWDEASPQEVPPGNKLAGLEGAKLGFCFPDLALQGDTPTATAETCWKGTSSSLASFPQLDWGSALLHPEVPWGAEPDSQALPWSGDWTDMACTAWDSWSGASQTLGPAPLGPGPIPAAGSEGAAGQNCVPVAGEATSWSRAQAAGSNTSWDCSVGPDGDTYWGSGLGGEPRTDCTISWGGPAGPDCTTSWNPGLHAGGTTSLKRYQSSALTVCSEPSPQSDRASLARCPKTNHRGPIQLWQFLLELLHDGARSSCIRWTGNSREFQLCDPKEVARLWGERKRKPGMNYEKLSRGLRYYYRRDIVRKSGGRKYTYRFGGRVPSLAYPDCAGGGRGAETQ
# In short: as §1
# [8] = target: T5, ELF3 (Homo sapiens, UniProt P78545 1-371); conditions: protein: recombinant; tags: N-terminal GST; dsDNA, one strand shown
# T5 sequence: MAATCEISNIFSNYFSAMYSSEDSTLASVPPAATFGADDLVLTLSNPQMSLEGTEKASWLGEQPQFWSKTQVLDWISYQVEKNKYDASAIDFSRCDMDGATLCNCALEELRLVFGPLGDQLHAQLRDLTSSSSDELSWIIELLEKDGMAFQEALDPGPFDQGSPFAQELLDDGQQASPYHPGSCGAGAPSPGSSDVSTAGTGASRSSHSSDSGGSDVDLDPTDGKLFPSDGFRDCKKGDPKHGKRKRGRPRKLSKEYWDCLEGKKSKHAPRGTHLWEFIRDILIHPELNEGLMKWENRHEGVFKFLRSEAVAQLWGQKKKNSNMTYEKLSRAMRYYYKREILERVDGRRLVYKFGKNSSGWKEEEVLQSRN
# In short: as §1
# [9] = target: ETV1 (Homo sapiens, UniProt P50549 1-477); conditions: protein: recombinant; tags: N-terminal GST; dsDNA, one strand shown
# In short: as §1
# ETV5, sequence (P41161 whole entry): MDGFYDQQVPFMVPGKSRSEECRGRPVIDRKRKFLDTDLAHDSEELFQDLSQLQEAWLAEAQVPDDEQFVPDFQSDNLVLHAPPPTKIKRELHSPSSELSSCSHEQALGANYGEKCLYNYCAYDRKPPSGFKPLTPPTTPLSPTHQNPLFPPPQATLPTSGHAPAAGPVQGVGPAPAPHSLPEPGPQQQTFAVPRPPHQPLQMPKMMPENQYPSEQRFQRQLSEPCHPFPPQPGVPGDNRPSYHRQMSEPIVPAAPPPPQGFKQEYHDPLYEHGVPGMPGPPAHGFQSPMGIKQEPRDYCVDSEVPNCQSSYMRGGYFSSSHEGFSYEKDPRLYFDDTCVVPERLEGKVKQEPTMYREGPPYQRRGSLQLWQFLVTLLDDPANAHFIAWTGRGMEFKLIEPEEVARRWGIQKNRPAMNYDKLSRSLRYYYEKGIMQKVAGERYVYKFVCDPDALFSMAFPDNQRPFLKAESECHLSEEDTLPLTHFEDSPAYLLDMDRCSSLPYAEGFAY
# ETV1, sequence (P50549 whole entry): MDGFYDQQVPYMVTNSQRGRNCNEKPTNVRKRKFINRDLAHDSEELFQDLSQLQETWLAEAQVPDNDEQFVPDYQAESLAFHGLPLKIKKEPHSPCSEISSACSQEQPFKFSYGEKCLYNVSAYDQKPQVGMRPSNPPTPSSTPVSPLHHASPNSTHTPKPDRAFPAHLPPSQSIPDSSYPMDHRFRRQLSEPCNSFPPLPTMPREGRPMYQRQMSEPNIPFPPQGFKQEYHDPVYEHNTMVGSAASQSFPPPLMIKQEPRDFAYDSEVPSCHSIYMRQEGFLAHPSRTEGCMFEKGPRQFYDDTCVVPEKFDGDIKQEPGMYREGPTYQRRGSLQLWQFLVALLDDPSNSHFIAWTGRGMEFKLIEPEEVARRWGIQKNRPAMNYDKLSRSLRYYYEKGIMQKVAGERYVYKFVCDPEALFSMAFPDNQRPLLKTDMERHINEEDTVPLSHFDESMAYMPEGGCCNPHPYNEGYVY
# HSF1, sequence (Q00613 whole entry): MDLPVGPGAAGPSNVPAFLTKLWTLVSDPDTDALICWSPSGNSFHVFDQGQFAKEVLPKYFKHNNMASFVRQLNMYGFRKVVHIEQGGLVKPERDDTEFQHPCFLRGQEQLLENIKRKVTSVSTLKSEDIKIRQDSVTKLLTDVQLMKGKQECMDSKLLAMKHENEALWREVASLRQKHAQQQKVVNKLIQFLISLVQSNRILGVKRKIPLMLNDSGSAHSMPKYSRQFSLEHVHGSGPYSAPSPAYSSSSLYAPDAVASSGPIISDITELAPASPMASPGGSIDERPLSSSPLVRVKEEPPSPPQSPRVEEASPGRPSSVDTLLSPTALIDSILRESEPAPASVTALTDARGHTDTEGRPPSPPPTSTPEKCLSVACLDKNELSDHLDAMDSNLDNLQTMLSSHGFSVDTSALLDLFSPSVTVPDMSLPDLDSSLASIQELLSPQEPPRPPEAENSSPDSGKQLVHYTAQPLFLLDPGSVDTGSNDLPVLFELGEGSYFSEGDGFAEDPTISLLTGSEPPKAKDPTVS
# ELF4, sequence (Q99607 whole entry): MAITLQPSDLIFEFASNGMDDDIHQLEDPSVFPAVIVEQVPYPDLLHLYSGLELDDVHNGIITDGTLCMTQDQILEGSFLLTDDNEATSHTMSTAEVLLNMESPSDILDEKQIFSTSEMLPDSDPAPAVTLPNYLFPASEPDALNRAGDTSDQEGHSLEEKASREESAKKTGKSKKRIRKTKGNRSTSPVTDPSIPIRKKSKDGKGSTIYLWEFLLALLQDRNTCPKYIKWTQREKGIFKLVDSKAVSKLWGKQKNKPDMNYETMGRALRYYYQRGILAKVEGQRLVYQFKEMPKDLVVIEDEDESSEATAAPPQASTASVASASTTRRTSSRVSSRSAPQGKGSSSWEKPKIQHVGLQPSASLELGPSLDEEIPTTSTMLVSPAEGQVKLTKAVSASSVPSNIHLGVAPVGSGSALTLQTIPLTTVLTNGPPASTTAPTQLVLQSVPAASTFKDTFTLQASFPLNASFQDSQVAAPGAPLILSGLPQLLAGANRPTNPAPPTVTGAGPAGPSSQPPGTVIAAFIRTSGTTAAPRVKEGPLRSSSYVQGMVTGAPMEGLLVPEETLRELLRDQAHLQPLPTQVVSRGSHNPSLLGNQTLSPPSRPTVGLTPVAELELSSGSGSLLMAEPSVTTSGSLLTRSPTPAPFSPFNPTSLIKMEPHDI
sequence,measurement,setting,value
GGTTTC,binding signal,[1],"1.55 fold enrichment (6-mer frequency, TF over GST control)"
same,binding signal,[2],"1.61 fold enrichment (6-mer frequency, TF over GST control)"
same,binding signal,[3],"1.16 fold enrichment (6-mer frequency, TF over GST control)"
same,binding signal,[4],"1.5 fold enrichment (6-mer frequency, TF over GST control)"
same,binding signal,[5],"1.49 fold enrichment (6-mer frequency, TF over GST control)"
same,binding signal,[6],"1.36 fold enrichment (6-mer frequency, TF over GST control)"
same,binding signal,[7],"1.43 fold enrichment (6-mer frequency, TF over GST control)"
same,binding signal,[8],"1.31 fold enrichment (6-mer frequency, TF over GST control)"
same,binding signal,[9],"1.64 fold enrichment (6-mer frequency, TF over GST control)"
